ChEMBL document CHEMBL3988442, “University of Dundee, Small-Polar-MMV Screening Library” (2021)
Among all 48,000 compounds or so, about 13,000 (27%) showed an effect of 50% or more. Some of the results follow.

Tested on: Wolbachia pipientis
Test: Anti-Wolbachia Cell-Based Screen
Assay type: functional
Design: scale not given: in the data most compounds retested in dose-response had high values
Conditions: 5 µM

Compound	Percent Effect [%]
CCOC(=O)NC(CNC(=O)c1ncccn1)CC(C)C (stereo not given)	3.45
CCC(NC(=O)CN(C)Cc1ccc(C)o1)c1ccc(Br)cc1 (stereo not given)	7.959
OC1(CNCc2ccc(F)c(C(F)(F)F)c2)CCSCC1	2.477
COc1ccc(-c2nc(CNCCn3cccn3)cs2)cc1	30.25
CCc1ccc(C2CCCN2C(=O)NCC(=O)NCC(C)C)o1 (stereo not given)	-83.92
CCN1CCC(NC(=O)NC2CCOc3ccc(Br)cc32)CC1 (stereo not given)	-7.217
CCOCc1nc(-c2cccc(OC)c2OC)n(C2CCN(C)CC2)n1	115.7
CN1CCN2CCN(Cc3cnc(NCc4ccccc4)nc3)CC2C1 (stereo not given)	2.574
Cc1noc([C@]23COC[C@H]2CN(S(C)(=O)=O)C3)n1	1.796
O=C(c1cc(F)ccc1F)C1CCN(C(=O)c2ccc(=O)[nH]n2)CC1	6.401
COc1ccc(C(=O)N2CC[C@@H]3[C@H](CC2)N(C)CCS3(=O)=O)cc1.O=C(O)C(F)(F)F	3.653
CCCn1c(C)c(CC(=O)NC)c2c1CC(C)(C)CC2=O	-16.12
O=C(c1cnc2ccccn12)N1CCCC(c2ccn[nH]2)C1 (stereo not given)	107.7
CCOCC1CN(Cc2ccc3c(c2)OCO3)Cc2ncn(C)c21 (stereo not given)	101.2
COc1cccc(OC)c1C(=O)NCC(c1cccn1C)N1CCCC1 (stereo not given)	106.6
O=C(c1cnccn1)N1C[C@@H]2OCC(=O)N(CC3CCCCC3)[C@@H]2C1	-4.007
Clc1cncc(NCc2cccc(OCCN3CCOCC3)c2)n1	2.735
O=C(c1cc(Cn2cnc3ccccc32)on1)N1CCOCC1	-10.83
Cn1cc(-c2cnc3n2CCC32CCN(S(C)(=O)=O)CC2)cn1	7.243
O=C(c1ccncc1)N1CCN(c2ccc(F)cc2Cl)CC1	2.697
COc1cccc(OCc2cc(C(=O)NC[C@@H]3CCCN3)n[nH]2)c1	-13.46
CC(C)c1nc(CN(C)S(=O)(=O)c2cccs2)cs1	0.03171
c1coc(-c2nc3c(c(N4CCCN5CCC[C@H]5C4)n2)CCNCC3)c1	-2.635
CC(c1ccccn1)N(C)Cc1ccc(-n2cncn2)cc1 (stereo not given)	115.2

Compound	Percent Effect [%]
Cc1nc2ncnn2c2ccn(-c3cccnc3O)c(=O)c12	-8.283
Cc1cc(CS(=O)(=O)NC2CCCc3ccccc32)on1 (stereo not given)	-2.074
CCc1ccc(C(NC(=O)CN(C)S(C)(=O)=O)C(C)(C)C)o1 (stereo not given)	-2.175
CNC(=O)CN1CCCC1c1ccccc1Br (stereo not given)	2.059
COCCOc1ccc(CNc2nc3ccccc3o2)cn1	106.2
CCn1c(SC)nnc1C1CCN(C(=O)N2CCCC2)CC1	139.7
Cc1nc(CNc2ccc(C(=O)NCc3ccco3)cc2C)no1	-9.034
CC(C)(NS(C)(=O)=O)c1nc(-c2ccc(F)cc2Cl)no1	95.59
CN(Cc1cnn(C)c1)c1nccc(-c2cc(C(=O)O)ccn2)n1	109.1
Cn1cnnc1C1CCCN(C(=O)CCc2ccc3c(c2)OCO3)C1 (stereo not given)	6.982
CNC(=O)COC1COC2(CCN(Cc3cccnc3)CC2)C1.O=C(O)C(F)(F)F (stereo not given)	120
Cc1cc(CN2CCN(C(=O)Nc3cccnc3)CC2)on1	-15.13
Cc1cc(C(=O)N2CCCC3(C=Cc4ccccc4O3)CC2)cc(=O)[nH]1 (stereo not given)	7.842
COc1ccccc1CN1C(=O)O[C@@H]2CN(Cc3cccc(C)n3)C[C@@H]21	8.298
c1cc(-c2nc3c(c(NCCc4c[nH]cn4)n2)CCNCC3)ccn1	6.655
COCCN1CCC(CN(CC2CCCO2)C(=O)CNC(C)=O)CC1 (stereo not given)	106.5
Cc1noc(OCc2ccc(C#N)cc2)n1	3.288
COc1ccc(CN2C[C@@H]3COC[C@H](N4CCN(C)CC4)[C@@H]3C2)cc1.O=C(O)C(F)(F)F.O=C(O)C(F)(F)F.O=C(O)C(F)(F)F	-28.1
CCN1CCOC(CNc2nccc(OC)n2)C1 (stereo not given)	1.918
CC(C)N1CCCC(C(=O)NCc2noc(Cc3ccccc3)n2)C1 (stereo not given)	-0.7063
CCN(Cc1ccoc1)C(=O)Nc1ccccc1CN(C)C(C)=O	-2.695
COc1ccccc1OCCNC(=O)N1CCC(n2cncn2)CC1	92.74
CCc1oc(C(=O)NCCc2cc(O)nc(C)n2)cc1CN1CCCC1	-0.3531
Cc1nnc(N2C[C@H](C(=O)NCc3ccco3)[C@@H]3CCO[C@@H]3C2)s1	0.8381

Compound	Percent Effect [%]
Cc1noc(C[C@@H]2COC[C@H]3CN(C(=O)C4=CCCC4)C[C@@H]23)n1	-8.987
CN1C[C@@H]2COC[C@]2(C(=O)NCCc2cccs2)C1.O=C(O)C(F)(F)F	-4.441
Cc1nc(CCNc2nc(N(C)C)nc3c2CCCC3)cc(=O)[nH]1	13.62
Cn1cccc1C(=O)N1CCN(Cc2ccncc2)c2ncccc2C1.O=C(O)C(F)(F)F.O=C(O)C(F)(F)F	-28.33
Cc1nc2c(c(NCc3cnc4c(c3)CCC4)n1)CNC2	90.56
CCc1cnc(N)nc1NCCN1CCCCC1	1.893
CCNC(=O)COc1cc(CC)c2c(C)nn(-c3ccc(C)cc3)c2n1	126.5
Cc1noc(C)c1CC(=O)NCC(C(C)C)N1CCOCC1 (stereo not given)	-3.487
O=C(N[C@@H]1CN(Cc2cccc3[nH]ccc23)C[C@H]1O)c1cscn1	113.8
CC(O)CN1CCC(CNCc2c[nH]nc2C(C)(C)C)CC1 (stereo not given)	-0.09307
O=C(CCCc1ccccn1)N1CCC(Nc2cccnn2)CC1	-8.554
CCNc1nc(C)c(C(=O)N(C)Cc2noc(C)n2)s1	-18.27
CN(CCOc1ccc(F)cc1)S(=O)(=O)N1CCOCC1	-1.618
Cc1cc(N2CCCN(CCc3ccccc3)CC2)ccn1	5.317
O=C(NCC(O)c1ccc(F)c(F)c1)c1cccnc1OCC(F)(F)F (stereo not given)	8.161
CN(Cc1cccc(F)c1)C(=O)CS(=O)(=O)Cc1ccc(Cl)c(Cl)c1	7.071
Cl.Cl.O=C([C@@H]1CSCN1)N1CCC2(CC1)CNCc1ccccc12	-5.878
CN(C)CCN1CCO[C@H]2CCN(C(=O)c3cccs3)CC[C@@H]21.O=C(O)C(F)(F)F.O=C(O)C(F)(F)F	-1.673
CC(C)NC(=O)CN(C)C(=O)c1csc(Cc2ccccc2F)n1	122.3
COCC(=O)NC[C@H]1CC[C@H](c2ccnc3ncnn32)CC1	112
CSCc1cc(F)ccc1CNCc1ncc[nH]1	108.7
c1cnn(CCN2CCOC(Cn3cccn3)C2)c1 (stereo not given)	108.3
